Structures are written as SMILES. Out of some 63,000 compounds screened, about 1,100 (1.7%) were called active. The sample holds actives, similar compounds and a random draw of the others, so the mix is not that of the screen.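 Rule for the calls: active = compounds whose percent cytotoxicity in the single-dose primary screen, scaled between solvent and toxic-drug controls, exceeds 50; inactive = the rest.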 Potency and affinity values are given separately.

The test in a line: cytotoxicity in KRAS-transformed pancreatic duct cells, primary screen, cell-based, fluorescence, HTS (AID 431).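 Note: 0% = DMSO solvent wells and 100% = doxorubicin-treated wells.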 To be noted: HPDE-C7K KRASV12 cells, Alamar Blue viability, 48 h; at 10 µM; active compounds read high.
For `O=[n+]1c2c(n([O-])c3cc(F)ccc31)CCCC2`, the cytotoxicity was 0.3% (inactive).

As to `COc1ccc(C(=O)OCCN2CCOCC2)cc1OC`, the cytotoxicity was -1.7% (inactive).

Take `Oc1ccc(CNc2ccccc2F)c2cccnc12`: the cytotoxicity is 5.5% (inactive).

For the molecule `COc1ccc(/C=N/n2cc(-c3ccccc3)nc2N)cc1`, the cytotoxicity was 70.8% (active).

In the case of `O=c1c2c3c(sc2ncn1/N=C/c1ccco1)CCCC3`, the cytotoxicity is 1.1% (inactive).

Regarding `CCOC(=O)c1c(-c2ccsc2)csc1N`, the cytotoxicity is -5.8% (inactive).

On to `CCOC(=O)C1CCN(c2ncnc3c2oc2ccc(Cl)cc23)CC1`, for which the cytotoxicity is 6.4% (inactive).

Take `Cn1cc(S(=O)(=O)CC(=O)N2CCc3ccccc32)c2ccccc21`: the cytotoxicity was 26.9% (inactive).

On to `CCN(CC)c1ccc2c(C)c(CN3CCOCC3)c(=O)oc2c1`, for which the cytotoxicity is 26.6% (inactive).

For the molecule `O=C(Nc1nnc(-c2ccco2)o1)C1CCCCC1`, the cytotoxicity was 4.3% (inactive).

On to `CN1C(=O)NC(NC(=O)c2cccs2)(C(F)(F)F)C1=O` (configuration not stated), for which the cytotoxicity was -12.1% (inactive).

For the molecule `CCc1nc(SCC(=O)Nc2cc(C)on2)n[nH]1`, the cytotoxicity is -9.6% (inactive).

For the molecule `Cc1ccccc1NC(=O)c1c(F)c(F)c(F)c(F)c1F`, the cytotoxicity is -12% (inactive).

In the case of `CCOc1ccc(C(=O)NCc2cccnc2)cc1`, the cytotoxicity is 0.5% (inactive).

With `Cc1ccc(C)c(Cn2c(C(C)O)nc3ccccc32)c1` (configuration not stated), the cytotoxicity was -16.7% (inactive).

`O=C(Nc1ccccn1)c1ccc2ccccc2n1`: the cytotoxicity was -3.6% (inactive).

Regarding `CCOC(=O)C1C(C)N=C2SCC(=O)N2C1c1cccc(Br)c1` (configuration not stated), the cytotoxicity was -13% (inactive).

`O=C(COc1ccccc1)N1CCN(c2ncnc3c2cnn3-c2ccccc2)CC1`: the cytotoxicity is 5.3% (inactive).

Consider `N=c1n(CCN2CCOCC2)c2ccccc2n1CC(O)COc1ccccc1` (configuration not stated), for which the cytotoxicity is -9.7% (inactive).

On to `Cc1ccc(C)c(N2CCN(C(=O)c3ccc(CS(=O)(=O)c4ccccc4C)o3)CC2)c1`, for which the cytotoxicity was 52.8% (active).

Take `O=C1CC(C(=O)Nc2ccccc2C(=O)O)C(c2ccccc2)O1` (configuration not stated): the cytotoxicity was -6.7% (inactive).

For `CCOC(=O)CC(=O)Nc1nnc(C(C)C)s1`, the cytotoxicity is -20.6% (inactive).

For `COc1cccc(-c2nnc(NC(=O)c3ccc(S(=O)(=O)N4CC(C)OC(C)C4)cc3)o2)c1` (configuration not stated), the cytotoxicity was -4.2% (inactive).

For `C=CCn1c(COc2ccccc2)nnc1SCC(=O)C(C)(C)C`, the cytotoxicity was 8.4% (inactive).

On to `Cc1cc(C)nc(SCc2nnc(SCc3ccccc3Cl)o2)n1`, for which the cytotoxicity was -16.5% (inactive).

Turning to `CCN(CC)c1ccc(NC(=O)c2cc3ccccc3o2)c(C)c1`, the cytotoxicity is -6% (inactive).

As for `CCOc1cccc(C(=O)Nc2cccc(-c3nnc(-c4ccccc4)o3)c2)c1`, the cytotoxicity was -9.8% (inactive).

For `Cc1csc(NC(=O)C(Cc2ccccc2)n2cccc2)n1` (configuration not stated), the cytotoxicity was 15% (inactive).

In the case of `N=c1n(Cc2ccccc2)c2ccccc2n1CC(O)COc1ccccc1` (configuration not stated), the cytotoxicity was 53% (active).

On to `CCCCCc1c(C)nc(NCc2ccccc2)[nH]c1=O`, for which the cytotoxicity was 2.9% (inactive).

In the case of `CC1CCCCN1C(=O)CSc1nc(C2CC2)nc2c1cnn2-c1ccccc1` (configuration not stated), the cytotoxicity is 1.1% (inactive).

As for `O=C(c1ccc(Br)o1)N1CCN(Cc2ccc3c(c2)OCO3)CC1`, the cytotoxicity was -4.9% (inactive).

Regarding `c1ccc(-c2nc(NCC3CCCO3)c3ccccc3n2)nc1` (configuration not stated), the cytotoxicity is 9.5% (inactive).

With `COc1ccccc1-c1nnc2n1N=C(c1ccc(O)c(O)c1)CS2`, the cytotoxicity was 54.8% (active).

As to `COc1ccccc1-c1cc(C(F)(F)F)nc(N2CCOCC2)n1`, the cytotoxicity was -4.5% (inactive).

On to `CC1CCc2nc(NC(=O)Cc3cccs3)sc2C1` (configuration not stated), for which the cytotoxicity is -16% (inactive).

With `CCOC(=O)Cc1csc(NC(=O)CSc2ncnc3c2cnn3-c2ccc(OC)cc2)n1`, the cytotoxicity is 4.2% (inactive).

Regarding `CC(=O)OCC1OC(n2ccc(=O)[nH]c2=O)C(O)C1O` (configuration not stated), the cytotoxicity is 0.8% (inactive).

`COC(=O)CN(c1ccc(F)cc1)S(=O)(=O)c1ccccc1`: the cytotoxicity is -5.6% (inactive).

Take `COc1ccc(CCNC(=O)C2CCN(S(=O)(=O)c3cc(OC)ccc3OC)CC2)cc1`: the cytotoxicity is 2.3% (inactive).

With `c1ccc(CN2CCN(c3ncnc4c3[nH]c3ccccc34)CC2)cc1`, the cytotoxicity was 119% (active).

As for `CCOc1ccc2[nH]c3c(N4CCN(c5ccccn5)CC4)ncnc3c2c1`, the cytotoxicity is 77.1% (active).

Take `CCCC(=O)CN1C(=O)C2(OCCO2)c2ccccc21`: the cytotoxicity was -6.1% (inactive).

`COc1ccc2c(C)nc(Nc3nc(C)cc(=O)[nH]3)nc2c1`: the cytotoxicity was 87.3% (active).

Take `COc1ccc(-c2[nH]ncc2-c2ccc(Cl)cc2)c(O)c1`: the cytotoxicity was 47% (inactive).

As for `c1cncc(C2Nc3ccccc3-c3nc4ccccc4n32)c1` (configuration not stated), the cytotoxicity is 3.3% (inactive).

As for `CCCC(=O)c1cc(F)c(N2CCN(C(=O)OCC)CC2)cc1C`, the cytotoxicity was -0.7% (inactive).

As to `CCCCCC(=O)N(CN1C(=O)CCC1=O)c1ccccc1`, the cytotoxicity is -8.7% (inactive).

`COCCn1cnc2c(c1=O)c1nc3ccccc3nc1n2/N=C/c1cccc(OC)c1OC`: the cytotoxicity was 9.4% (inactive).

For the molecule `COc1ccc(N2CC(O)=C(c3nc4ccccc4s3)C2=N)c(OC)c1`, the cytotoxicity was 11.5% (inactive).

As to `O=C(O)CSCCC(=O)Nc1ccc(F)cc1`, the cytotoxicity is -3.7% (inactive).

Consider `CC(C)Oc1ccc2c(=O)c(-c3ccccc3)coc2c1`, for which the cytotoxicity was 53.7% (active).

As to `Cn1c(=O)[nH]c(=O)c2c1nc(N1CCOCC1)n2CC(O)COc1ccccc1` (configuration not stated), the cytotoxicity was -14.2% (inactive).

Regarding `Cc1ccc(-c2nnc(N3CCN(S(C)(=O)=O)CC3)c3ccccc23)cc1`, the cytotoxicity was -3.8% (inactive).

As for `Cc1ccc(CCN2CC(C(=O)NCCCN3CCOCC3)CC2=O)cc1` (configuration not stated), the cytotoxicity is 2% (inactive).

As to `Cc1ccc(C(=O)CC(C(=O)O)n2cccn2)cc1` (configuration not stated), the cytotoxicity is -4.8% (inactive).

On to `COc1ccc(CCNc2nc(-c3sc(N)nc3C)cs2)cc1OC`, for which the cytotoxicity was 16.4% (inactive).

Consider `Cn1c(=O)c2c(nc(Oc3ccc4c(c3)OCO4)n2Cc2ccc(Cl)cc2)n(C)c1=O`, for which the cytotoxicity was 12.9% (inactive).

For the molecule `CCCCN1Cc2cc(C(=O)c3cc(F)ccc3O)cnc2NC1=O`, the cytotoxicity was 6.7% (inactive).

Consider `O=S(=O)(c1ccc(F)cc1)N1CCN(c2ncnc3c2cnn3-c2ccccc2)CC1`, for which the cytotoxicity was -6.5% (inactive).

Turning to `Cc1c(C(=O)N2CCOCC2)[nH]c2c1C(=O)CC(c1ccccc1Cl)C2` (configuration not stated), the cytotoxicity is 55.9% (active).

On to `O=C(Nc1ccc(-c2noc(-c3cccs3)n2)cc1)c1cccnc1`, for which the cytotoxicity was 52.5% (active).

In the case of `Cc1ccc(C(=O)Nc2ncc(Cc3ccccc3)s2)o1`, the cytotoxicity was 51.3% (active).

Consider `Cc1c(C)c2cc(Cl)c(OCc3nn[nH]n3)cc2oc1=O`, for which the cytotoxicity is -12% (inactive).

Turning to `CC(C)C1Cc2c(sc3c2c(=O)n(Cc2ccccc2)c2nncn32)CO1` (configuration not stated), the cytotoxicity was 1.7% (inactive).

As to `CCOC(=O)c1c(-c2cccs2)csc1NC(=O)CCCC(=O)O`, the cytotoxicity was 25.9% (inactive).

On to `O=C1CN(C(=O)c2cccs2)c2ccccc2N1`, for which the cytotoxicity is -12.5% (inactive).

Turning to `Cc1cc(N2CCN(C(=O)c3ccco3)CC2)n2nc(-c3cccc(Cl)c3)cc2n1`, the cytotoxicity was 2% (inactive).

On to `O=C(NCCCN1CCCC1=O)C1CCN(S(=O)(=O)N2CCOCC2)CC1`, for which the cytotoxicity was -9.6% (inactive).

On to `Clc1ccccc1CSc1ncccn1`, for which the cytotoxicity is -6% (inactive).

In the case of `Cc1cccc(-c2noc(CCc3ccccc3)n2)c1`, the cytotoxicity is 4.2% (inactive).

Turning to `O=C(Nc1ccc(Oc2ccc(NC(=O)c3ccco3)c(NC(=O)c3ccco3)c2)cc1)c1ccco1`, the cytotoxicity is 29.9% (inactive).

`Cc1cccc2cc3c(N)c(C(=O)N4CCOCC4)sc3nc12`: the cytotoxicity was 68.7% (active).

`COc1ccc(CCN(Cc2cc3cc4c(cc3[nH]c2=O)OCO4)C(C)=O)cc1OC`: the cytotoxicity is -1.5% (inactive).

Turning to `COC(=O)C1=C(C)N=c2s/c(=C/c3ccoc3)c(=O)n2C1c1ccccc1` (configuration not stated), the cytotoxicity is 8.9% (inactive).

In the case of `CCn1c(SCC(=O)Nc2nc3ccccc3s2)nnc1-c1ccc(OC)cc1`, the cytotoxicity was 78.6% (active).

For `COc1cccc(C2/C(=C(/O)c3cnn(-c4ccccc4)c3C)C(=O)C(=O)N2CCN(C)C)c1OC` (configuration not stated), the cytotoxicity is 11.3% (inactive).

On to `CCOC(=O)c1nnn(-c2nonc2N)c1CSc1ccccn1`, for which the cytotoxicity was -3.2% (inactive).

Consider `CCCCn1c(-c2cc(Cl)ccc2OC)n[nH]c1=S`, for which the cytotoxicity was -11.5% (inactive).

Take `Cc1cccc(-n2c(SCC(=O)Nc3ccc4c(c3)OCO4)nnc2-c2ccoc2C)c1`: the cytotoxicity is 53.6% (active).

With `CCOC(=O)N1CCN(c2nc(C)c3c(n2)CC(C)CC3=O)CC1` (configuration not stated), the cytotoxicity is -14.7% (inactive).

As for `CC(=O)c1cccc(NC(=O)CC2SC(N3CCCCC3)=NC2=O)c1` (configuration not stated), the cytotoxicity was -7.4% (inactive).

For the molecule `CN1CCN(c2nc(-c3ccccc3)c3cc(Cl)ccc3n2)CC1`, the cytotoxicity is 29.7% (inactive).

Turning to `CCNc1ccc2c(Cl)cc(=O)oc2c1`, the cytotoxicity is 6.3% (inactive).

Regarding `COc1ccc(CCNc2nnc(Sc3nnnn3-c3ccccc3)s2)cc1OC`, the cytotoxicity was 68.8% (active).

In the case of `COc1ccc(CCNC(=O)CSc2nnnn2-c2ccccc2OC)cc1OC`, the cytotoxicity is 6.4% (inactive).

For `COc1cccc(-c2nnc(NC(=O)c3ccc(S(=O)(=O)N4CCOCC4)cc3)o2)c1`, the cytotoxicity was 1% (inactive).

Regarding `COc1nc(-c2ccccc2)ccc1-c1noc(-c2ccco2)n1`, the cytotoxicity was -3% (inactive).

Regarding `CCOC(=O)c1c(C)n(C)c2cc(Br)c(C(=O)OC)cc12`, the cytotoxicity is 5.9% (inactive).

On to `CCCCOc1ncnc2c1[nH]c1ccc(F)cc12`, for which the cytotoxicity was 5% (inactive).

As for `COC(=O)c1[nH]c2c(c1C)C(=O)CC(c1cc(OC)ccc1OC)C2` (configuration not stated), the cytotoxicity is 18.9% (inactive).

Turning to `COc1ccc(C)cc1N(CC(=O)NC1CCCC1)C(=O)CCC(=O)Nc1cc(C)on1`, the cytotoxicity is -5.7% (inactive).

For the molecule `C=CCOc1ccccc1CNn1nnnc1N`, the cytotoxicity is -4.5% (inactive).

As for `CCOC(=O)c1[nH]c(C)c(C(=O)Nc2ccc(F)cc2)c1C`, the cytotoxicity was -5.4% (inactive).

On to `O=C(Nc1cccc2ccccc12)N1CCN(c2ccccc2)CC1`, for which the cytotoxicity is 10.4% (inactive).

Regarding `COc1ccc2[nH]c(=O)c(C(c3nnnn3C(C)(C)C)N(Cc3ccco3)CC3CCCO3)cc2c1` (configuration not stated), the cytotoxicity is -29.6% (inactive).

`c1ccc(N2CCOCC2)c(Nc2nc3ccccc3n3cnnc23)c1`: the cytotoxicity was 0.7% (inactive).

Source of the values: PubChem BioAssay AID431 (Sanford-Burnham Center for Chemical Genomics, 2006).
